The whole screen tested about 310,000 compounds, of which about 14,000 (4.5%) showed an effect of 50% or more. The effect is printed as a negative number. Many of the other results were omitted from the sample, so strong results are more common in it than they were.
Molecular target: human ether-à-go-go-related gene (hERG) potassium channel (human, UniProt Q12809)
Assay: primary screen, population patch clamp on CHO cells stably expressing hERG; higher = less effect of the substance
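Note: peak tail current of the secondary pulse compared with the same well before compound.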

Sequence of human ether-à-go-go-related gene (hERG) potassium channel (Q12809 whole entry, looked up): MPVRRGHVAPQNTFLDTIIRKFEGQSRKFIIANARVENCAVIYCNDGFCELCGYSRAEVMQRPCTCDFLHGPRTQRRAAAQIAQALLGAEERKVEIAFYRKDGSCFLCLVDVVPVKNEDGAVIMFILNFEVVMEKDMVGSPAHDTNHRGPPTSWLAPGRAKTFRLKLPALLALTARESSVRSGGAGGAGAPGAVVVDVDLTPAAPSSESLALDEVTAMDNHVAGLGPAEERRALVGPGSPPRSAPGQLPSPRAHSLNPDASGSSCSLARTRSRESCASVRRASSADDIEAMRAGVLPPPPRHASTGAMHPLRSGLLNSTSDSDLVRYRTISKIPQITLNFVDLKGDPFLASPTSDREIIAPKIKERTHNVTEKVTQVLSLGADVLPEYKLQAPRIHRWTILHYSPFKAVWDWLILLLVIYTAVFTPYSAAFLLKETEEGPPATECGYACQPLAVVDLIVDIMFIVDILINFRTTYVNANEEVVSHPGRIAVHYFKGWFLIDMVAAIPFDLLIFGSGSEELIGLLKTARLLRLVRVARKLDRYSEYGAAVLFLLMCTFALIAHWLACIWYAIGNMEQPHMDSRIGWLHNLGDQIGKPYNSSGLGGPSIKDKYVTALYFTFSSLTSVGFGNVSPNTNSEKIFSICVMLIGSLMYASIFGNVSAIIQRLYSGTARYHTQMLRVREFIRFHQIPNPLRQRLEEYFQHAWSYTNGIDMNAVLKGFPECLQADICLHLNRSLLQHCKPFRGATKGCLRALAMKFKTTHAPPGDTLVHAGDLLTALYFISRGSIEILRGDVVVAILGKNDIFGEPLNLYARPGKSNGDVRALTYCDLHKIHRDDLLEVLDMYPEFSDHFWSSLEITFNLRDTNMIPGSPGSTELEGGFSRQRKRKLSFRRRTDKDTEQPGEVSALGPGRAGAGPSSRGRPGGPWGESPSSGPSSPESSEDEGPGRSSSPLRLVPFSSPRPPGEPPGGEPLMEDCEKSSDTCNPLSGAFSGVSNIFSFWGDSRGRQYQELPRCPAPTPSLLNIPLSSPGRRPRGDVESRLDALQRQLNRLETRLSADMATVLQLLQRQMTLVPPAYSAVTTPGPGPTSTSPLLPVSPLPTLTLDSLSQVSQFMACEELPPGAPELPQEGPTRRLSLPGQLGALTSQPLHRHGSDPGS

Point of comparison: CCCCCCCN1CCC(=O)N([C@H](CO)c2ccccc2)CC1, “hERG current change (%, negative = inhibition) at 10uM” value -63.7%. Against it:
- CCN(CC)S(=O)(=O)c1cccc(-c2nnc(SCCCC(=O)c3ccccc3)o2)c1 — higher, -23.8%
- O=C(Nc1ccc(O)cc1)C1CCCN1S(=O)(=O)c1ccc(F)cc1 (centres unmarked) — higher, -1.44%
- COC(=O)c1sc(N)c(C(=O)OC)c1CSc1nnnn1C — higher, -12.2%
- C=CCn1c(SCc2ccc(C(=O)OC)cc2)nnc1-c1sc(N)nc1C — higher, -8.5%
- C=CCn1c(SCC(=O)NC2CCCCC2)nnc1-c1ccc(OC)cc1 — higher, -12%
- COC(=O)c1sc(N)c(C(=O)OC)c1CSc1nnc(-c2ccccc2Cl)n1C — higher, -24.5%
- C=CCn1c(SCc2c(C(=O)OC)sc(N)c2C(=O)OC)nnc1-c1ccc(Br)cc1 — lower, -65.4%
- C=CCn1c(SCc2c(C(=O)OC)sc(N)c2C(=O)OC)nnc1-c1ccc(Cl)cc1 — higher, -58.1%
- O=C(O)c1cccnc1SCC(=O)N1CCCc2ccccc21 — higher, 14.6%
- Nc1nc(SCC(=O)Nc2ccccc2)nc2nc3c(cc12)CCCC3 — higher, -1.5%
- C=C1SC(=Nc2c(C)cccc2Cl)N(C(=O)c2sc3ccccc3c2Cl)C12CCCCC2 — higher, 25.8%
- Cc1ccc(S(=O)(=O)NCCCCCC(=O)Nc2cccc(C)c2)cc1 — higher, -39.2%
- Cc1cc(Cl)c(OCCCN(C)C)c(Br)c1.O=C(O)C(=O)O — higher, -40.4%
- Cc1cc(C)c(OCCN2CCCC2)c(Cl)c1 — higher, -42.1%
- Cc1cc(Cl)c(OCCCCN2CCOCC2)c(Br)c1 — higher, -30.2%
- Cc1cc(C)c(OCCCCN2CCNCC2)c(C)c1.O=C(O)C(=O)O — higher, 9.44%
- Cc1cc(Cl)c(OCCCN2CCCCC2)c(Br)c1.O=C(O)C(=O)O — lower, -68.1%
- Cc1cc(C)c(OCCN2CCOCC2)c(Cl)c1 — higher, 8.09%
- Cc1cc(C)c(OCCCCN2CCC(C)CC2)c(Br)c1 — lower, -72.7%
- Cc1cc(C)c(OCCN2CC(C)OC(C)C2)c(Br)c1.O=C(O)C(=O)O (centres unmarked) — higher, -17.5%
- Cc1cc(Cl)cc(Cl)c1OCCN1CCCC1 — higher, -55%
- Cc1cc(Cl)c(OCCOCCN2CCNCC2)c(Cl)c1.O=C(O)C(=O)O — higher, -7.47%
- Cc1cc(Cl)c(OCCOCCN2CCN(C)CC2)c(Br)c1.O=C(O)C(=O)O — higher, -9.48%
- Cc1cc(Cl)c(OCCOCCN2CCC(C)CC2)c(Br)c1.O=C(O)C(=O)O — higher, -57.6%
- CCOC(=O)c1ccc(S(=O)(=O)NCCN(CC)CC)cc1.Cl — higher, 11.4%
- CS(=O)(=O)N1CCC(Oc2cccc(C(=O)NCCCC3CCCC3)c2)CC1 — higher, -30.3%
- Cc1ccc(S(=O)(=O)N2CCN(C(=O)CN3C(=O)c4ccccc4C3=O)CC2)c(C)c1 — higher, 9.02%
- CCN(CC(=O)Nc1ccc(Cl)c(C(F)(F)F)c1)CC(=O)NC1CCS(=O)(=O)C1 (centres unmarked) — higher, -13.2%
- CCOc1ccc(C2Nc3ccccc3NC3=C2C(=O)CC(C)(C)C3)cc1OC (centres unmarked) — higher, 15.6%
- Cc1ccc2nsnc2c1S(=O)(=O)N1CCN(C(=O)C2CCCO2)CC1 (centres unmarked) — higher, 2.61%
- Cc1ccc(NC(=O)C2CCN(S(=O)(=O)c3ccc4c(c3)CCCC(=O)N4)CC2)c(Br)c1 — higher, -5.9%
- CCOc1c2ccc(C(=O)N[C@H](C)C3CCCCC3)cc2nn1CCOC — higher, -18.2%
- CN1CCN(CCOCCOc2c(Cl)cc(Cl)cc2Cl)CC1.O=C(O)C(=O)O — higher, -26.9%
- Cc1cc(C)c(OCCOCCN2CCN(C)CC2)c(Cl)c1.O=C(O)C(=O)O — higher, -5.21%
- Cc1cc(Cl)c(OCCOCCN2CCCC(C)C2)c(Br)c1.O=C(O)C(=O)O (centres unmarked) — higher, -61.8%
- Cc1cc(C)c(NC(=O)NC(=O)c2ccc(F)cc2)c(C)n1 — higher, -0.738%
- CC(C)c1ccc(N(C(=O)c2ccc3c(c2)OCO3)C2C=CS(=O)(=O)C2)cc1 (centres unmarked) — lower, -66.2%
- O=C(c1ccc2c(c1)OCO2)N(c1ccc(Cl)cc1)C1C=CS(=O)(=O)C1 (centres unmarked) — higher, -16.8%
- Cc1ccc(N(C(=O)c2ccc3c(c2)OCO3)C2C=CS(=O)(=O)C2)cc1 (centres unmarked) — higher, -29.7%
- COc1ccccc1P(=O)(c1ccccc1)c1ccccc1NC(C)=O (centres unmarked) — higher, 14.3%
- CCOC(=O)c1sc(N(Cc2ccccc2)C(=O)COC(=O)c2ccccc2O)nc1C — higher, -5.14%
- CCOC(=O)c1sc(N(Cc2ccccc2)C(=O)CN2C(=O)CN(C)C2=O)nc1C — higher, -59%
- CCOC(=O)c1sc(N(Cc2ccccc2)C(=O)CCl)nc1C — higher, -6.21%
- CN1CCN(CCCNC(=O)c2nnc(Cc3c(F)cccc3Cl)o2)CC1 — higher, -3.44%
- O=C(NCCCN1CCN(Cc2ccccc2)CC1)c1nnc(Cc2c(F)cccc2Cl)o1 — higher, -63.1%
- CCOc1ccccc1C(=O)NCCNC(=O)c1ccccc1OCC — higher, -2.01%
- CCOc1ccccc1C(=O)NCCCN1CCN(CCCNC(=O)c2ccccc2OCC)CC1 — higher, -53.3%
- Cl.O=C(NCCN1CCN(c2ccccc2)CC1)c1ccccc1F — higher, -11%
- CCOc1ccccc1C(=O)NCCCCNC(=O)c1ccccc1OCC — higher, -31.4%
- O=C(NCCCCNC(=O)c1ccccc1F)c1ccccc1F — higher, 14.8%
- O=C(NCCCN1CCCC1=O)c1nnc(Cc2c(F)cccc2Cl)o1 — higher, 1.34%
- O=C(NCCCN1CCN(CCCNC(=O)c2ccccc2F)CC1)c1ccccc1F — higher, -53%
- CC(C)CN(C(=O)C1CC1)c1c(N)n(Cc2ccccc2)c(=O)[nH]c1=O — higher, 21.2%
- CC1CCCC(C)N1C(=O)CSc1nnnn1Cc1ccccc1 (centres unmarked) — higher, -3.54%
- O=C(NNc1cccc(Cl)c1)c1cccnc1Oc1ccccc1 — higher, -8.21%
- Fc1cccc(Cl)c1CSc1nnc(CNc2ccccc2)o1 — higher, -21.5%
- COc1ccc(CC(=O)N/N=C/c2cccn2-c2ccc([N+](=O)[O-])cc2)cc1OC — higher, -37.9%
- Cn1c(=O)n(CC(N)=O)c(=O)c2c1nc1n2CCCN1Cc1ccccc1 — higher, 14.8%
- CCN(CC(=O)NC1CC1)S(=O)(=O)c1ccccc1 — higher, 10%
- Br.Cc1csc(=Nc2ccccc2)n1C — higher, -2.07%
- COc1ccc2c(C)cc(SCC(=O)Nc3cccnc3Cl)nc2c1 — higher, 10.3%
- Cc1ccnc(NC(=O)c2cc3ccccc3oc2=O)c1 — higher, 8.47%
- Cc1cc(NS(=O)(=O)c2cccc([N+](=O)[O-])c2)no1 — higher, 28.8%
- CCCCCCCN1CCC(=O)N(CCO)CC1 — higher, -54.3%
- CCCCCCCN1CCC(=O)N([C@H](CO)Cc2ccccc2)CC1 — lower, -78.8%
- CCCCCCCN1CCC(=O)N([C@H](CO)CC(C)C)CC1 — higher, -63%
- CC(C)CN1CCC(=O)N(CCO)CC1 — higher, 1.33%
- O=C1CCN(CCCc2ccccc2)CCN1[C@H](CO)c1ccccc1 — higher, -29.7%
- CCCN1CCC(=O)N([C@H](CO)Cc2ccccc2)CC1 — higher, 0.476%
- CCCN1CCC(=O)N(CCO)CC1 — higher, -3.79%
- CCCN1CCC(=O)N([C@H](CO)c2ccccc2)CC1 — higher, 9.36%
- O=C1CCN(CCCc2ccccc2)CCN1[C@H](CO)Cc1ccccc1 — higher, -40.6%
- CCCN1CCC(=O)N([C@H](CO)CC(C)C)CC1 — higher, 20%
- CC(C)C[C@@H](CO)N1CCN(CC(C)C)CCC1=O — higher, 4.64%
- CCOC(=O)Cc1ccc(NC(=O)c2ccccc2Br)cc1 — higher, -7.9%
- O=S(=O)(c1ccc(Br)s1)N1CCN(c2ncccn2)CC1 — higher, -3.42%
- Nc1ccccc1-c1nnc2n1CCCCC2 — higher, 25.8%
- Cc1cc(C)c(C(=O)CSc2nnc(C)s2)c(C)c1 — higher, 18.2%
- CCCC1(C(=O)OCC)NC(c2ccc(N(C)C)cc2)C2C(=O)N(c3ccc(F)cc3)C(=O)C21 (centres unmarked) — higher, -8.18%
- CCCCNC(=O)c1sc2nc(C)cc(COC)c2c1-n1cccc1 — higher, -10.7%
- S=C(c1ccccc1)N(c1ccccc1)c1ccccc1 — higher, 7.21%
- Cc1ccc(N2CC(C(=O)Nc3ccc(S(=O)(=O)N4CCCC4)cc3)CC2=O)cc1 (centres unmarked) — higher, -8.07%
- O=C(Nc1ccccc1)C1=C(O)CC(c2ccoc2)CC1=Nc1ccccc1 (centres unmarked) — higher, 15%
- O=C1CCCCC1Oc1ccc2ccc(=O)oc2c1 (centres unmarked) — higher, 19.6%
- Cc1coc2c(C)c3oc(=O)c(CCC(=O)NCCN4CCOCC4)c(C)c3cc12 — higher, -24.6%
- O=C(c1ccc(Oc2ccc(Cl)cc2)c([N+](=O)[O-])c1)N1CCCC1 — higher, -63%
- O=C(c1ccc(Br)c([N+](=O)[O-])c1)N1CCN(Cc2ccccc2)CC1 — higher, -61.2%
- COc1ccc(C(=O)N2CCN(Cc3ccccc3)CC2)cc1[N+](=O)[O-] — higher, -52%
- O=C(c1ccc(Cl)c([N+](=O)[O-])c1)N1CCN(Cc2ccc3c(c2)OCO3)CC1 — higher, -26.7%
- Cc1cc(C(=O)N2CCN(Cc3ccccc3)CC2)ccc1[N+](=O)[O-] — higher, -32%
- CC(OC(=O)c1ccc(Cl)c([N+](=O)[O-])c1)C(=O)N1CCN(Cc2ccccc2)CC1 (centres unmarked) — lower, -71.1%
- COc1cc(N(C)C)c([N+](=O)[O-])cc1C(=O)N1CCN(Cc2ccccc2)CC1 — higher, 9.99%
- NC(=O)c1ccc(Oc2ccc(Cl)cc2)c([N+](=O)[O-])c1 — higher, 12.6%
- CC(C(=O)N1CCN(Cc2ccccc2)CC1)c1ccc([N+](=O)[O-])cc1 (centres unmarked) — higher, -43.7%
- COc1ccc(C(=O)N2CCN(Cc3ccc4c(c3)OCO4)CC2)cc1[N+](=O)[O-] — higher, -44.6%
- O=C(c1ccc(S(=O)(=O)c2ccccc2Cl)c([N+](=O)[O-])c1)N1CCN(Cc2ccccc2)CC1 — higher, -25.3%
- O=C(c1ccc(Oc2ccc([N+](=O)[O-])cc2Cl)cc1)N1CCCC1 — higher, -32.2%

From publication PMC4336329 (PLoS ONE, 2015)
